Test results: PubChem BioAssay AID1053173 (Broad Institute, 2014)
The campaign covered roughly 1,500 compounds. About 390 (26%) were called active. How the calls were made is not given here. These entries were drawn from the full list. Results with a measured potency or affinity are listed apart.

These molecules were tested against Histone-lysine N-methyltransferase NSD2 (Homo sapiens) (UniProt O96028) (assay: NSD2 methyltransferase inhibitors, dose response, biochemical, AlphaScreen, cherry-picked samples (AID 1053173)). Details: NSD2 H4 peptide methylation, 120 min; series mostly up to 10 µM.
Sequence of Histone-lysine N-methyltransferase NSD2 (Homo sapiens) (O96028 whole entry, looked up): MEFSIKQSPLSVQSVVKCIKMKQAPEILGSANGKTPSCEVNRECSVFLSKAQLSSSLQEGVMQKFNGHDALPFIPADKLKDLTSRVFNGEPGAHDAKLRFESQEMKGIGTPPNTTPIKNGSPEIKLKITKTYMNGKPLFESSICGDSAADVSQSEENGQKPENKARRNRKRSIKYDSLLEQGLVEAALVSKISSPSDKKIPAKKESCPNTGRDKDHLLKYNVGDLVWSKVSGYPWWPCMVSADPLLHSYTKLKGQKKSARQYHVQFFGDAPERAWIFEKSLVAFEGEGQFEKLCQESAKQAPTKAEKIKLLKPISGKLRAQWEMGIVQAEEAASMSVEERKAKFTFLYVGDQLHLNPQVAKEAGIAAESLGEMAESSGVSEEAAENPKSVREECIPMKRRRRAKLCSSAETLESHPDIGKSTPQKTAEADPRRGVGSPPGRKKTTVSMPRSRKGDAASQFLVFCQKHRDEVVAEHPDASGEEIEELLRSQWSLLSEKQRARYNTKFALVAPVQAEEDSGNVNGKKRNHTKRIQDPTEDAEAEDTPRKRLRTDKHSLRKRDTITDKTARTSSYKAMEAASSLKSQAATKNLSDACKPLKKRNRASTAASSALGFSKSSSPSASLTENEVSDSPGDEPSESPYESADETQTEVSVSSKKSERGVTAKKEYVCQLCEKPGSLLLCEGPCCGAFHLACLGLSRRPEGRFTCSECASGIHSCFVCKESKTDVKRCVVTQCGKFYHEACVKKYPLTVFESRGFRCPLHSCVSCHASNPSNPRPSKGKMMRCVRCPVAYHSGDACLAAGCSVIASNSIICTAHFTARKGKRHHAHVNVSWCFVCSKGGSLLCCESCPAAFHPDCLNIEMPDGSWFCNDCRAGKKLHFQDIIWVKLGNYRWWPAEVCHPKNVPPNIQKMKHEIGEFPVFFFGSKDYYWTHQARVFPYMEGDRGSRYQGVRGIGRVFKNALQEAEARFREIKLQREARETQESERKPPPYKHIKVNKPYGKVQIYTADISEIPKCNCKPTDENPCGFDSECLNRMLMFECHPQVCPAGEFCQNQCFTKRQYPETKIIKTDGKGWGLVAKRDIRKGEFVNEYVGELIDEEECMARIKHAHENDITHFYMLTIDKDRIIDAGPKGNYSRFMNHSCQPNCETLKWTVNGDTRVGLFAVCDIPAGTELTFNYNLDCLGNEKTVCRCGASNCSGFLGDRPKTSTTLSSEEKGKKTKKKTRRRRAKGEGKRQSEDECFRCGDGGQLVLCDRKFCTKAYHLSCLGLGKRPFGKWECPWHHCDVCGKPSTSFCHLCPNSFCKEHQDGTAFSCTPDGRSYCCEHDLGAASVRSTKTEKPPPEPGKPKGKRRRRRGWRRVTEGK

outcome, inactive:
Cc1cccc2c(N=NC(=O)c3ccc(NS(=O)(=O)c4cccs4)cc3)c(O)[nH]c12
Cc1cc(S(=O)(=O)NCc2cccnc2)ccc1F
O=C(COc1ncnc2c(Cl)cc(Cl)cc12)N1CCCCC1
Cn1ncc2c(Nc3cccc4ccccc34)ncnc21
O=C(NCCN1CCOCC1)NC1(C(F)(F)F)Oc2ccccc2O1
CCCCc1ccc(NC(=O)CSc2nc(=O)n(CCN(CC)CC)c3c2CCCC3)cc1
Cc1cc(SCC(=O)Nc2cccnc2Cl)nc2ccccc12
COc1ccc(C(=O)Nn2c(SCC(=O)c3ccc(Cl)cc3)nc3ccccc3c2=O)cc1
Cc1ccc(-c2cc(C(=O)N/N=C/c3ccccc3)n[nH]2)o1
Cc1cc(=O)[nH]c(N/N=C/c2c(C)nn(-c3ccccc3Cl)c2Cl)n1
Cc1ccc(O)c(NC(=O)c2cc3nc4c(c(C(F)(F)F)n3n2)CCc2ccccc2-4)c1
O=C(Nc1cc(F)ccc1F)N1CCN(c2ccnc3cc(Cl)ccc23)CC1
COc1ccc(C(=O)C(OC(=O)c2ccc(C)c(NC(C)=O)c2)c2ccccc2)cc1 (stereo not drawn)
COCCN(C(=O)CNC(=O)c1ccco1)C(C(=O)NC1CCCC1)c1ccc(OC)cc1 (stereo not drawn)
CC1(C)NC(=O)N(CCCOc2ccccc2Br)C1=O
CCOc1cc(NC2CS(=O)(=O)CC2O)c(OCC)cc1NC(=O)c1ccccc1 (stereo not drawn)
Cc1ccc(N2C(=O)N(CC(=O)Nc3cccc([N+](=O)[O-])c3C)C(=O)C2C)cc1 (stereo not drawn)
O=C(CC(=O)Nc1ccc(Cl)cc1)N/N=C\c1cccc(F)c1
Cc1ccc(NC(=O)CCn2c(=O)oc3ccccc32)cc1
CNS(=O)(=O)c1cc(NC(=O)CCCNC(=O)c2ccc(Cl)cc2)ccc1C
CC1CCN(CCC(=O)Nc2ccccc2)CC1
Cc1ccc(NC(=O)CCC(=O)OCC(F)(F)C(F)F)cc1
O=C(NNC(=O)c1ccc(NC(=O)C2CC2)cc1)c1ccc(F)cc1
CC1CCCCC12NC(=O)N(CC(=O)NC(=O)NCc1ccco1)C2=O (stereo not drawn)
COc1cccc(CNC(=S)Nc2ccc(Cl)cc2C)c1
O=[N+]([O-])c1ccccc1-c1ccc(C(=S)N2CCCC2)o1
Cn1cc(-c2ccccc2C(N)=O)c(=O)c2ccccc21
CC1CCCC(NC(=O)COC(=O)c2c[nH]c(=O)[nH]c2=O)C1C (stereo not drawn)
O=C(OCc1cnc(Cl)s1)c1cccs1
Cc1ccc(N2CS(=O)(=O)/C(=C/N(C)C)C2=O)cc1
Cn1c(CSCc2ccccc2)nnc1SCC(=O)Nc1nccs1
O=C(CC1C(=O)N(c2ccccc2)C(=S)N1c1ccccc1)c1ccc(Br)cc1 (stereo not drawn)
CCn1c(O)c(/C=N/n2cnnc2)sc1=S
CCOc1ccc(-c2nnc(SCc3nc4ccccc4[nH]3)n2N)cc1
CCOC(=O)C(Oc1ccc2c(-c3ccc(OC)cc3)cc(=O)oc2c1C)c1ccccc1 (stereo not drawn)
CCOC(=O)c1c(C#N)c(SCC(=O)Nc2ccc(OC)cc2)nc2c1CN(CC)CC2
COc1ccc(OCCSc2nnc(CCNC(=O)c3ccc(Cl)c(Cl)c3)n2C)cc1
COc1cccc(CN2C(=O)C(C)N(C(=O)c3c(F)cccc3F)c3ccccc32)c1 (stereo not drawn)
CN1CCN(c2ccc(S(=O)(=O)N3CCOCC3)cc2NC(=O)COc2ccc(F)cc2Cl)CC1
COc1ccc(C2C(C(=O)/C=C/c3ccco3)=C(O)C(=O)N2CCN2CCOCC2)cc1OC (stereo not drawn)
COc1ccc(CCNC(=O)Nc2ccc3c(c2)c(=O)n(C)n3CC=C(C)C)cc1OC
CCc1nnc(NC(=O)c2ccc3ccccc3n2)s1
CCc1nnc(NC(=O)c2ccc(COc3ccccc3)o2)s1
CCC1(c2ccc(F)cc2)NC(=O)N(CC(=O)N(CCC#N)c2ccccc2)C1=O (stereo not drawn)
Cc1ccc(S(=O)(=O)N(C)C)cc1NC(=O)/C=C/c1cccs1
CC1(C)Cc2sc3c(=O)[nH]c(=S)[nH]c3c2CO1
CCOc1ccc(N2CC(C(=O)NCCc3c[nH]c4ccc(OC)cc34)CC2=O)cc1 (stereo not drawn)
Cc1ccc(NC(=O)Cn2nnc(C(=O)NCc3ccccc3)c2N)cc1C
Cc1cc(C(=O)COC(=O)c2ccc([N+](=O)[O-])o2)c(C)n1CC1CCCO1 (stereo not drawn)
COc1ccc(C(c2c(C)[nH]n(-c3ccccc3)c2=O)c2c(C)[nH]n(-c3ccccc3)c2=O)cc1OC
C/C(CC(=O)Nc1ccccn1)=N\NC(=O)C(=O)Nc1cccc(Cl)c1C
COCCN(C(=O)CCC(=O)Nc1ccccn1)C(C(=O)NC(C)C)c1ccc(C)cc1 (stereo not drawn)
Cc1[nH]n(-c2ccccc2)c(=O)c1C(C[N+](=O)[O-])c1ccc(F)cc1 (stereo not drawn)
Cc1ccc(C(C[N+](=O)[O-])c2c(C)[nH]n(-c3ccccc3)c2=O)cc1 (stereo not drawn)
CCN(CC)C(=O)COC(=O)C1=NN(c2cc(C)ccc2C)C(=O)CC1
COC(=O)CCCC(=O)NC1CC(C)(C)Cc2c1cnn2-c1ccc(C)cc1 (stereo not drawn)
Cc1cccc(-c2nnc(SCC(=O)c3ccc(O)cc3O)n2C)c1
C=CCn1c(SCC(=O)N2CCN(c3ccccc3)CC2)nnc1-c1ccco1
C=CCn1c(SCc2ccc(C#N)cc2)nnc1-c1ccc(C)cc1
CN(C)c1cccc2c1c(NC(=O)Nc1ccccc1)nn2C
O=C(c1ccc2c(c1)OCO2)C1CCCN(Cc2ccc3cccc(F)c3n2)C1 (stereo not drawn)
CCNc1ccccc(C(=O)/C=C/c2ccc3c(c2)OCO3)c1=O
CC(Cc1c[nH]c2ccccc12)C(=O)NCc1ccco1 (stereo not drawn)
CCOC(=O)N1CCN(C2=Nc3cccc4cccc2c34)CC1
CSc1ncccc1C(=O)Nc1nc2c(C)cccc2s1
Nc1ncnc(NCc2ccccc2)c1[N+](=O)[O-]
COc1ccc(COc2ncnc3ccc(Br)cc23)cc1F
COc1ccc(CCNC(=O)C2CCN(C(=O)c3ccccc3C)CC2)cc1
Cc1cccc(N(CC(=O)NC(C)(C)C)C(=O)CS(=O)CC(=O)Nc2ccc3c(c2)OCO3)c1 (stereo not drawn)
CC(=O)N1CCN(Cc2nc3cc(NC(=O)Cn4nc(C)c5ccccc5c4=O)ccc3n2C)CC1
[O-][n+]1cccc2c(Br)cc(Br)c(O)c21
OC(COc1ccc2ccccc2c1Cl)CN1CCOCC1 (stereo not drawn)
CCCCN(CC)CCNC(=O)CN(C)S(=O)(=O)c1ccc2c(c1)c(=O)n(C)c(=O)n2C
Cc1ccc(C(=O)Nc2ccc(CC(=O)O)cc2)o1
CCCc1cc(Nc2ccccc2C)n2ncnc2n1
N#Cc1c(SCC(=O)OCc2ccccc2)nsc1SCC(=O)OCc1ccccc1
Cc1cc(Cl)ccc1OCCCC(=O)N1CCOCC1
CCN(CC)Cc1c(O)c(Cl)cc2c(C)cc(=O)oc12
O=S(=O)(c1ccc(-c2nnco2)cc1)N1CCCCC1
O=C(CSc1nnc2ccccn12)NNC(=O)c1ccc([N+](=O)[O-])cc1
O=C1CC(N2CCOCC2)=NN1c1ccc([N+](=O)[O-])cc1
O=C(c1ccc(N2CCOCC2)c([N+](=O)[O-])c1)N1CCN(Cc2ccccc2)CC1
c1cc(-c2ccoc2)n2ccnc2c1
CCN1C(=O)c2ccccc2S(=O)(=O)c2ccc(C(=O)NC(C)C)cc21
CC1CN(Cc2c(O)ccc3c(=O)c(-c4ccccc4Cl)coc23)CC(C)O1 (stereo not drawn)
CCCCN1C(=O)C(=Nc2cccc3cnccc23)c2ccccc21
CN(C)CCNc1nc(-c2ccco2)c2c(c1C#N)CC(C)(C)OC2
COc1ccc(C2CC(c3ccc(Cl)cc3)=NN2C(C)=O)cc1 (stereo not drawn)
Cc1ccnc(N2CCC(C(=O)NC3CCCCCC3)CC2)n1
NC(=O)c1[nH]cnc1N=NN(CCO)Cc1ccccc1
CC(Oc1ccc(Cl)cc1Cl)C(=O)NC(Cc1ccccc1)C(=O)O (stereo not drawn)
CS(=O)(=O)N(CC(=O)NCc1ccc2c(c1)OCO2)c1cccc(Cl)c1
O=C(NCc1cccnc1)c1ccc2c(c1)OCO2
C=CCOc1ccc(NC(=O)C2CC(=O)N(C(C)C)C2)cc1 (stereo not drawn)
Oc1ccc(NCc2cccc(OCc3ccc(F)cc3)c2)cc1
Oc1cccc(C=NCc2ccccc2)c1
Cc1cccc(C(=O)NCC(=O)OCc2nnc(-c3ccccc3)o2)c1
COc1ccccc1NC(=O)C(C)OC(=O)CCNS(=O)(=O)c1cccc(C(F)(F)F)c1 (stereo not drawn)
O=C(NCc1ccco1)c1nc(-c2ccccc2)n(-c2ccccc2)n1
CCOc1cc(N2CCOCC2)c(OCC)cc1NC(C)C(=O)N1CCN(CC)CC1 (stereo not drawn)
Cc1nc(COC(=O)c2cc(O)c3ccccc3c2O)cs1
CCCC(=O)c1ccc(O)cc1O
COCCN1CC(=O)N2C(c3cccc(C)c3)c3[nH]c4ccccc4c3C[C@H]2C1=O (stereo partly drawn)
COc1ccc(C2CC(=O)c3c(C)nc(N4CCN(c5ccccc5)CC4)nc3C2)cc1 (stereo not drawn)
CCOCCCNC(=O)Cn1cc2c(n1)-c1c(oc(C(=O)N3CCCC3)c1C)CC2
O=C(NC1CCCC1)c1cc(-c2ccc(Cl)cc2Cl)on1
CC1CN(C(=O)COC(=O)/C=C/c2ccccc2)CC(C)O1 (stereo not drawn)
Cc1cccc(OCCn2c(=S)[nH]c3ccccc32)c1
